Data reported in PubChem BioAssay AID1159580 (chemical genetic matrix, 2015).
Values joined by “and” are separate entries in the source; they are usually repeats but may differ in a detail not shown here. Equal entries are not always repeated. Screen size: about 5,500 compounds; about 2,000 (36%) were called active. About 18% were inconclusive and are not listed. Rule as the data show it: active = normalized growth mostly below about 0.91 (no sharp cut-off); inconclusive = no clear call, values can overlap the other calls; inactive = mostly above about 0.92. Some of the results follow.

Experiment: chemical genetic growth profiling, strain panel (AID 1159580);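 also: tested at 20 µM; growth read once vehicle control cultures reached saturation at 30 °C; 1 = growth at the plate median or of vehicle wells; lower values mean less growth of the strain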
Settings: S. cerevisiae deletion strains, growth OD

Measured: normalized growth

CC(=O)O[C@]1(C(C)=O)CCC2C3C[C@H](C)C4=CC(=O)CC[C@]4(C)C3CC[C@@]21C (stereo partly drawn)
inactive: locus YAL021C, strain ccr4, stronger effect = lower value 1 | locus YAL026C, strain drs2, stronger effect = lower value 0.992 | locus YAL030W, strain snc1, stronger effect = lower value 0.968 | locus YBL061C, strain skt5, stronger effect = lower value 0.964 | locus YBR009C, strain hhf1, stronger effect = lower value 0.955 | locus YBR021W, strain FUR4, stronger effect = lower value 0.993 | locus YBR023C, strain chs3, stronger effect = lower value 0.924 | locus YBR171W, strain sec66, stronger effect = lower value 0.95 | locus YBR229C, strain ROT2, stronger effect = lower value 0.993 | locus YBR231C, strain swc5, stronger effect = lower value 0.971 | locus YBR279W, strain paf1, stronger effect = lower value 0.97 | locus YCL011C, strain gbp2, stronger effect = lower value 0.931 | locus YCL016C, strain dcc1, stronger effect = lower value 0.916 | locus YCL029C, strain bik1, stronger effect = lower value 0.957 | locus YCL061C, strain MRC1, stronger effect = lower value 0.965 | locus YCL069W, strain vba3, stronger effect = lower value 0.958 | locus YCR088W, strain abp1, stronger effect = lower value 0.961 | locus YDL005C, strain med2, stronger effect = lower value 0.959 | locus YDL035C, strain GPR1, stronger effect = lower value 1.01 | locus YDL040C, strain nat1, stronger effect = lower value 0.971 | locus YDL074C, strain BRE1, stronger effect = lower value 0.983 | locus YDL101C, strain DUN1, stronger effect = lower value 0.993 | locus YDL185W, strain tfp1, stronger effect = lower value 0.956 | locus YDL192W, strain arf1, stronger effect = lower value 0.966 | locus YDR001C, strain nth1, stronger effect = lower value 0.97 | locus YDR069C, strain doa4, stronger effect = lower value 0.992 | locus YDR101C, strain arx1, stronger effect = lower value 0.999 | locus YDR150W, strain NUM1, stronger effect = lower value 0.99 | locus YDR159W, strain sac3, stronger effect = lower value 0.971 | locus YDR162C, strain NBP2, stronger effect = lower value 0.993 | locus YDR195W, strain ref2 1.07 | locus YDR297W, strain sur2, stronger effect = lower value 0.971 | locus YDR318W, strain mcm21, stronger effect = lower value 0.961 | locus YDR334W, strain swr1, stronger effect = lower value 0.96 | locus YDR335W, strain msn5, stronger effect = lower value 0.971 | locus YDR388W, stronger effect = lower value 0.989 | locus YDR502C, strain sam2, stronger effect = lower value 0.954 | locus YEL003W, strain gim4, stronger effect = lower value 0.987 | locus YEL037C, strain rad23, stronger effect = lower value 0.962 | locus YEL061C, strain CIN8 (second series), stronger effect = lower value 0.97 | locus YEL061C, strain CIN8, stronger effect = lower value 0.991 | locus YER015W, strain faa2, stronger effect = lower value 0.969 | locus YER016W, strain bim1, stronger effect = lower value 0.975 | locus YER110C, stronger effect = lower value 0.96 | locus YER111C, strain swi4, stronger effect = lower value 0.96 | locus YER155C, strain BEM2 (second series), stronger effect = lower value 0.976 | locus YER155C, strain BEM2, stronger effect = lower value 0.98 | locus YER167W, strain BCK2, stronger effect = lower value 0.977 | locus YFR010W, strain ubp6, stronger effect = lower value 0.981 | locus YGL078C, strain dbp3, stronger effect = lower value 0.982 | locus YGL086W, strain mad1, stronger effect = lower value 0.995 | locus YGL167C, strain pmr1, stronger effect = lower value 0.948 | locus YGL173C, strain kem1, stronger effect = lower value 0.969 | locus YGL227W, strain vid30, stronger effect = lower value 0.969 | locus YGL240W, strain doc1, stronger effect = lower value 0.98 | locus YGL248W, strain PDE1, stronger effect = lower value 0.992 | locus YGL253W, strain hxk2, stronger effect = lower value 0.91 | locus YGR135W, strain pre9, stronger effect = lower value 0.912 | locus YGR252W, strain gcn5, stronger effect = lower value 0.926 | locus YHR013C, strain ard1, stronger effect = lower value 0.968 | locus YHR027C, strain rpn1, stronger effect = lower value 0.984 | locus YHR030C, strain SLT2, stronger effect = lower value 0.997 and 0.999 | locus YHR079C, strain IRE1 (second series), stronger effect = lower value 0.979 | locus YHR079C, strain IRE1, stronger effect = lower value 0.98 | locus YHR094C, strain hxt1, stronger effect = lower value 0.991 | locus YHR129C, strain ARP1, stronger effect = lower value 0.993 | locus YHR200W, strain rpn10, stronger effect = lower value 0.982 | locus YIL066C, strain RNR3, stronger effect = lower value 0.991 | locus YIL073C, strain SPO22, stronger effect = lower value 0.932 | locus YIL125W, strain kgd1, stronger effect = lower value 0.996 | locus YIR030C, strain dcg1, stronger effect = lower value 0.962 | locus YJL092W, strain hpr5, stronger effect = lower value 0.964 | locus YJL095W, strain BCK1 (second series), stronger effect = lower value 0.953 | locus YJL095W, strain BCK1, stronger effect = lower value 0.961 and 1 | locus YJL115W, strain asf1, stronger effect = lower value 0.969 | locus YJL129C, strain trk1, stronger effect = lower value 0.902 | locus YJL134W, strain LCB3, stronger effect = lower value 0.993 | locus YJL154C, strain vps35, stronger effect = lower value 0.964 | locus YJL164C, strain tpk1, stronger effect = lower value 0.97 | locus YJL166W, strain qcr8, stronger effect = lower value 0.926 | locus YJL168C, strain set2, stronger effect = lower value 0.985 | locus YJL187C, strain SWE1 (second series), stronger effect = lower value 0.985 | locus YJL187C, strain SWE1, stronger effect = lower value 0.976 | locus YJR043C, strain POL32, stronger effect = lower value 1.03 | locus YJR066W, strain TOR1, stronger effect = lower value 0.958
active: locus YDR137W, strain rgp1, stronger effect = lower value 0.839 | locus YDR392W, strain spt3, stronger effect = lower value 0.635 | locus YHR142W, strain chs7, stronger effect = lower value 0.841
